Jurkat NFkB inh = inhibitors of the PMA/ionomycin-induced NF-kB reporter in Jurkat cells; inhibition, % at 4 µM; AID 435003; 330,000 compounds, 0.53% hits; PMA/ionomycin-induced NF-kB luciferase reporter, luminescence; in the data active = inhibition above about 50%
Mdm2-MdmX inh = disrupts the human Mdm2-MdmX interaction | SaOS-2 split-luciferase Mdm2/MdmX complementation, luminescence | inhibition, % at 8 µM | 330,000 compounds, 3% hits | AID 485346;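 active = inhibition of at least 50% at 8 µM in the primary screen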
Target sequence (O15151 whole entry, looked up): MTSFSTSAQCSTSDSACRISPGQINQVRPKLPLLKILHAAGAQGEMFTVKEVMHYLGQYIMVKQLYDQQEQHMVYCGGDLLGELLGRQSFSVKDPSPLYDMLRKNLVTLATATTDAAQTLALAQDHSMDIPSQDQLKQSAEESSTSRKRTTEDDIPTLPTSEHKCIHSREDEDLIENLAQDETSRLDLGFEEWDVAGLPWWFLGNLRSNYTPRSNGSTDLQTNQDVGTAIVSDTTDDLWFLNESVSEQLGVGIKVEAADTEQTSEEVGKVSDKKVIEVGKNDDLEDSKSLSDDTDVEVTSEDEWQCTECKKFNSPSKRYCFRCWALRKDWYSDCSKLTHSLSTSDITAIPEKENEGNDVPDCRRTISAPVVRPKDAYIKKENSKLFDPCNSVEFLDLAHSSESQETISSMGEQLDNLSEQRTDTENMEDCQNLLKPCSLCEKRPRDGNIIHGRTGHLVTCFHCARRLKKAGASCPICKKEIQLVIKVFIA
Target sequence (Q00987 whole entry, looked up): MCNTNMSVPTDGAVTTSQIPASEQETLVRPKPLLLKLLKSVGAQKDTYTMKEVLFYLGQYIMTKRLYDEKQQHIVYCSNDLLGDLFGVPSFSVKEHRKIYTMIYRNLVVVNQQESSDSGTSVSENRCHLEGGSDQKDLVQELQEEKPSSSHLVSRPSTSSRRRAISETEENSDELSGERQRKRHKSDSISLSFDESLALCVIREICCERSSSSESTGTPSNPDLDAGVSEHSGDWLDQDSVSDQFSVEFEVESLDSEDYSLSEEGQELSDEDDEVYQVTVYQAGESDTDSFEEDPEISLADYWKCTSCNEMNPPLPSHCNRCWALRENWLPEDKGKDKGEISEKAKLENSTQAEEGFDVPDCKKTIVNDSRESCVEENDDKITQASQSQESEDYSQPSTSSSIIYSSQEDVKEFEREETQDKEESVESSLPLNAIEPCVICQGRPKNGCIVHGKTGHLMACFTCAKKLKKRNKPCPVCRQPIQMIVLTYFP
Gli-Sufu block = Gli-Sufu pathway antagonism. Sufu-KO-LIGHT fibroblasts, Gli luciferase reporter luminescence. inhibition, % at 5 µM. 340,000 compounds, 0.74% hits. AID 588413;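 active = inhibition above about 55%, limit read from the data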;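 note: 0% = DMSO-treated cells and 100% = wells with medium but no cells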
697 NFkB inh = lowers PMA/ionomycin-induced NF-kB signal in 697 B cells; inhibition, % at 4 µM; AID 435022; 330,000 compounds, 0.33% hits; 697 B-cell NF-kB luciferase reporter, 16 h; in the data active = inhibition above about 35%
Shn3 inh set2 = Schnurri-3 reporter inhibition in Clone20 osteoblasts | Clone20 osteoblast Shn3 3'UTR firefly luciferase, 24 h | inhibition, % at 12.5 µM | 360,000 compounds, 0.52% hits | AID 588674;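 active = mean inhibition of at least 75% with every replicate also reaching 75%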;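 note: 0% = median of neutral control wells and 100% = pilot-screen positive control compound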
Jurkat NFkB conf = lowers PMA/ionomycin-induced NF-kB signal in Jurkat cells. 2,700 compounds, 27% hits. shares compounds with Jurkat NFkB inh. AID 435020. inhibition, % at 4 µM. Jurkat NF-kB luciferase, 16 h;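 active = inhibition reaching about 45% at 4 µM in either replicate, limit read from the data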;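 note: plate controls were PMA/ionomycin stimulated DMSO wells for no effect and unstimulated DMSO wells for full effect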
The depositor's hits bear a star. This is a sample that favours compounds with a hit; in the whole collection about 3.8% have one here.

Screening CC(C)c1ccc(CN2CCC(Oc3ccc(C(=O)N4CCCC4)cc3)CC2)cc1 returned Jurkat NFkB inh 1, Mdm2-MdmX inh 20, Gli-Sufu block 33, 697 NFkB inh -30 and Shn3 inh set2 14.
Screening O=C1Nc2ccc(Cl)cc2C(C#CC2CC2)(C(F)(F)F)O1 (centres undefined) returned Jurkat NFkB inh 2, Mdm2-MdmX inh 7, Gli-Sufu block 9, 697 NFkB inh 6 and Shn3 inh set2 46.
For CC(=O)Nc1ccc(S(=O)(=O)NCCC(=O)N2CCN(C(c3ccccc3)c3ccccc3)CC2)cc1 the results were Jurkat NFkB inh 9, Mdm2-MdmX inh -1, Gli-Sufu block 3, 697 NFkB inh -1 and Shn3 inh set2 18.
COc1ccc(S(=O)(=O)N2CCC(C(=O)NN3CCCCC3)CC2)cc1 was read as Shn3 inh set2 -6.
Cc1ccc(CN=C2Nc3ccccc3CS2)cc1 was read as Jurkat NFkB inh -171, Mdm2-MdmX inh -159, Gli-Sufu block -157, 697 NFkB inh -208, Shn3 inh set2 -8 and Jurkat NFkB conf -80.
`N#Cc1ccccc1Cn1cc(/C=N/Nc2ccc([N+](=O)[O-])cn2)c2ccccc21` gave Jurkat NFkB inh 67*, Mdm2-MdmX inh 28, Gli-Sufu block 12, 697 NFkB inh -15, Shn3 inh set2 78 and Jurkat NFkB conf -6.
`Fc1ccccc1OCCSc1nnnn1-c1ccccc1` gave Jurkat NFkB inh -174, Mdm2-MdmX inh -255, Gli-Sufu block -89, 697 NFkB inh -160, Shn3 inh set2 -40 and Jurkat NFkB conf -139.
Screening CC(Oc1ccc(Cl)cc1Cl)C(=O)Nc1ccncc1 (centres undefined) returned Jurkat NFkB inh 51*, Mdm2-MdmX inh 27, Gli-Sufu block 4, 697 NFkB inh -9 and Jurkat NFkB conf 36.
For CCOC(=O)c1c(C)[nH]c(C(=O)N/N=C/c2ccc(OC)c(OC)c2)c1C the results were Jurkat NFkB inh 55*, Mdm2-MdmX inh 48, Gli-Sufu block 3, 697 NFkB inh -22, Shn3 inh set2 19 and Jurkat NFkB conf 10.
Screening Cc1ccc(CNC(=O)C2CC3Cn4c(nc5ccccc54)C3N2C)o1 (centres undefined) returned Jurkat NFkB inh 12, Mdm2-MdmX inh 9, Gli-Sufu block -7, 697 NFkB inh 4 and Shn3 inh set2 -16.
`COc1ccc(C(=O)CN2Cc3ccccc3C2=N)cc1` gave Jurkat NFkB inh -157, Mdm2-MdmX inh -144, Gli-Sufu block -54, 697 NFkB inh -202, Shn3 inh set2 -39 and Jurkat NFkB conf -76.
For CCCc1cc(C(=O)Nc2ccc(CC)cc2)no1 the results were Jurkat NFkB inh -177, Mdm2-MdmX inh -94, Gli-Sufu block -8, 697 NFkB inh -136, Shn3 inh set2 -46 and Jurkat NFkB conf -91.
For CCCCOC(=O)Nc1nc2ccccc2s1 the results were Jurkat NFkB inh -155, Mdm2-MdmX inh -117, Gli-Sufu block -93, 697 NFkB inh -144, Shn3 inh set2 -31 and Jurkat NFkB conf -105.
`CC1(C)Cc2nc3sc4c(=O)n(CC(=O)NCc5ccccc5)cnc4c3cc2CO1` gave Jurkat NFkB inh 61*, Mdm2-MdmX inh 17, Gli-Sufu block -48, 697 NFkB inh -165, Shn3 inh set2 -36 and Jurkat NFkB conf 40.
`C/C(=N\OCc1cccc(C(=O)O)c1)c1ccc(Cl)cc1` gave Jurkat NFkB inh 62*, Mdm2-MdmX inh 17, Gli-Sufu block -231, 697 NFkB inh 13, Shn3 inh set2 37 and Jurkat NFkB conf 38.
Screening Cc1ccc(O)c(NC(=O)Cc2ccc3ccccc3c2)c1 returned Jurkat NFkB inh 74*, Mdm2-MdmX inh 5, Gli-Sufu block 28, 697 NFkB inh -23, Shn3 inh set2 9 and Jurkat NFkB conf 37.
Screening Cc1ccc(S(=O)(=O)N2CCC(C(=O)N[C@@H](C)C(=O)Nc3ccc(F)cc3)CC2)cc1 returned Jurkat NFkB inh -13, Mdm2-MdmX inh 28, 697 NFkB inh 0 and Shn3 inh set2 2.
`O=C(CNc1cccc2ccccc12)N/N=C/c1ccc[nH]1` gave Jurkat NFkB inh 59*, Mdm2-MdmX inh -11, Gli-Sufu block 25, 697 NFkB inh 8, Shn3 inh set2 0 and Jurkat NFkB conf -3.
COc1ccc(C(C)NC(=O)Cc2cccs2)cc1OC (centres undefined) was read as Jurkat NFkB inh -2, Mdm2-MdmX inh -9, Gli-Sufu block -2, 697 NFkB inh 2 and Shn3 inh set2 12.
Cc1ccc(NC(=O)c2nc[nH]c2C(=O)NCCCCCNC(=O)OC(C)(C)C)cc1 was read as Jurkat NFkB inh 13, Mdm2-MdmX inh 31, Gli-Sufu block 7, 697 NFkB inh 2 and Shn3 inh set2 25.
`O=S(=O)(/N=C(/Nc1ccccn1)c1ccc(Cl)cc1)c1ccc(Cl)cc1` gave Jurkat NFkB inh -21, Mdm2-MdmX inh 2, Gli-Sufu block -16, 697 NFkB inh -30 and Shn3 inh set2 -20.
Screening CC(NC(=O)c1ccc(S(=O)(=O)NCc2ccco2)cc1)c1ccc(F)cc1 (centres undefined) returned Jurkat NFkB inh 5, Mdm2-MdmX inh 4, Gli-Sufu block 1, 697 NFkB inh -4 and Shn3 inh set2 9.
Screening Cc1ccc(N/N=C(\C#N)C(=N)N2CCCCCC2)cc1 returned Jurkat NFkB inh -185, Mdm2-MdmX inh -111, Gli-Sufu block -87, 697 NFkB inh -148, Shn3 inh set2 -22 and Jurkat NFkB conf -90.
`Cc1cc(F)ccc1S(=O)(=O)N1CCCOC1CNC(=O)C(=O)NC1CCCC1` (centres undefined) gave Jurkat NFkB inh 7, Mdm2-MdmX inh 29, Gli-Sufu block -10, 697 NFkB inh -19 and Shn3 inh set2 23.
OC(c1ccc(Cl)cc1)c1nccc2ccccc12 (centres undefined) was read as Jurkat NFkB inh -8, Mdm2-MdmX inh 8, Gli-Sufu block -6, 697 NFkB inh 7 and Shn3 inh set2 -24.
For CCOC(=O)c1sc(NC(=O)c2ccc(Cl)s2)cc1C the results were Jurkat NFkB inh -195, Mdm2-MdmX inh -35, Gli-Sufu block -101, 697 NFkB inh -113, Shn3 inh set2 -61 and Jurkat NFkB conf -58.
`O=C1COc2ccccc2N1Cc1ccc(Cl)cc1` gave Jurkat NFkB inh -7, Mdm2-MdmX inh 14, Gli-Sufu block 9, 697 NFkB inh -50 and Shn3 inh set2 13.
Screening CC(C)NC(=O)N(C)C[C@@H]1OCc2cn(nn2)CCCC(=O)N([C@H](C)CO)C[C@H]1C returned Shn3 inh set2 6.
`O=C(NNC(=O)C1CCC1)c1ccc(Br)cc1` gave Jurkat NFkB inh -16, Mdm2-MdmX inh -10, Gli-Sufu block 6, 697 NFkB inh -12 and Shn3 inh set2 -5.
Screening CC(=O)Nc1ccc(NC(=O)C(C)Oc2ccc(Cl)cc2Cl)cc1 (centres undefined) returned Jurkat NFkB inh 7, Mdm2-MdmX inh 13, Gli-Sufu block -24, 697 NFkB inh 2 and Shn3 inh set2 -1.
For CCOc1cc(/C=N/Nc2cccc(C(=O)O)c2)ccc1OC(=O)c1ccccc1 the results were Jurkat NFkB inh 58*, Mdm2-MdmX inh -16, Gli-Sufu block -174, 697 NFkB inh -20, Shn3 inh set2 65 and Jurkat NFkB conf -20.

Compound activity: PubChem BioAssay, several laboratories
